This is one part of a sample in which hits are shown more often than they occur.
KDM4E inh – JMJD2E (human) inhibition; Potency, µM (series often up to 57.1 µM), without a hit: at the top dose activity change, negative = inhibition, hits mostly inhibitors; JMJD2E catalytic domain, FDH-coupled NADH fluorescence (FDH is formaldehyde dehydrogenase); hit rate 1.6% among 230,000; AID 2147; active means well fitted inhibition curve with a large enough effect, not every such curve was filed as active; inconclusive means small, poorly fitted or top-dose-only effect, or another doubt; inactive means no such curve, though single readings can be large or run the other way;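 further: 0% = wells with enzyme and -100% = buffer wells without enzyme; nearly all actives have a fitted effect of over 50% in size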
Target sequence (B2RXH2 1-337 limits assumed): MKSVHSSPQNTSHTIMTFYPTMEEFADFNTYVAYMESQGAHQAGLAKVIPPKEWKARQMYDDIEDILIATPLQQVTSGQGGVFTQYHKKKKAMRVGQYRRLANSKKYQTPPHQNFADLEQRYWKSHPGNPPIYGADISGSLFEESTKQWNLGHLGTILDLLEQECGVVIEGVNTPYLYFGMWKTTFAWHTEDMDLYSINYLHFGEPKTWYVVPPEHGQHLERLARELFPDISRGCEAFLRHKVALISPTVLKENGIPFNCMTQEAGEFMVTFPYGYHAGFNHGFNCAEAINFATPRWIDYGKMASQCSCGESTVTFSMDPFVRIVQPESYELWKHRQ
APE1 inh – inhibitors of human APE1 endonuclease; P27695; recombinant APE1, TAMRA/BHQ-2 abasic DNA cleavage fluorescence; Potency, µM (series often up to 65.8 µM), inactives show at the highest dose activity change, negative = inhibition, usual class: inhibitors; hit rate 0.35% among 350,000;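 further: plate controls were vehicle for no effect and reference inhibitor for full effect; nearly all actives have a fitted effect of over 55% in size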
Target sequence (P27695 whole entry, looked up): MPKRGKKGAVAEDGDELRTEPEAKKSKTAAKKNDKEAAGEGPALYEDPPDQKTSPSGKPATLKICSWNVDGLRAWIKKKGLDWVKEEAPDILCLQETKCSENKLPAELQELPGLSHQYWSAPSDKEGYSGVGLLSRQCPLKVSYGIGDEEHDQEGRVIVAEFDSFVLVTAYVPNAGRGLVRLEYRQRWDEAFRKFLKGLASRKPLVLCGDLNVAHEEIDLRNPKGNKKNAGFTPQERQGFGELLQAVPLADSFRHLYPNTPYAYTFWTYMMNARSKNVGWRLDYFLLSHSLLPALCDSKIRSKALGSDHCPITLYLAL
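Readout is kinetic fluorescence (ex 525, em 598 nm) from cleavage of 50 nM TAMRA/BHQ-2 THF abasic duplex by 0.75 nM APE1, compound added 15 min beforehand at RT.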
TDP1 inh – TDP1 (human) enzyme inhibition; Q9NUW8; recombinant TDP1, AlphaScreen DNA substrate cleavage; Potency, µM (series often up to 130 µM), inactives show at the top dose activity change, negative = inhibition, most hits filed as inhibitors; hit rate 0.28% among 350,000; AID 485290; further: nearly all actives have a fitted effect of over 40% in size
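Steps: enzyme plus compound, 15 min RT; add biotin/phosphotyrosine-FITC oligonucleotide (15 nM final), react 5 min; add donor/acceptor beads (10 ug/ml final), 10 min; read AlphaScreen. Tdp1 at 1 nM final.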
BLM inh – Bloom syndrome helicase (human) inhibition; P54132; recombinant BLM DNA unwinding, fluorescence dequenching; Potency, µM (series often up to 56.1 µM), without a hit: at the highest dose activity change, negative = inhibition, actives largely listed as inhibitors; hit rate 0.2% among 350,000;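 further: plate controls were vehicle for no effect and no enzyme for full effect; nearly all actives have a fitted effect of over 35% in size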
KAT2A inh – inhibitors of human GCN5L2 histone acetyltransferase. GCN5L2 HAT assay, ThioGlo1 CoA-SH fluorescence. hit rate 0.21% among 390,000. Potency, µM (doses to about 58.9 µM), without a hit: at the top dose activity change, negative = inhibition, usual class: inhibitors. Q92830
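Fluorescence readout, Ex340nm/Em540nm: ThioGlo1 (50uM final) reacts with free CoA thiol released as 20nM GCN5L2 acetylates H3(1-25) peptide (75uM) using acetyl-CoA (70uM). Compound and enzyme sat 15 min beforehand; 20 min room-temperature reaction.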
RECQ1 helicase – inhibitors of human RECQ1 DNA helicase | P46063 | RECQ1 DNA unwinding, red fluorescence kinetic read | Potency, µM (series often up to 57.3 µM), for the others: at the highest dose activity, negative = inhibition, actives largely listed as inhibitors | hit rate 0.54% among 240,000 | AID 2549;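 further: plate controls were vehicle for no effect and no enzyme for full effect; nearly all actives have a fitted effect of over 30% in size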
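50 nM RECQ1T1 preincubated 15 min with compound in Tris pH 8.0 buffer with MgCl2, DTT, Tween-20 and 2.5 ug/ml poly(dI-dC); started with 200 nM TAMRA/BHQ-2 forked duplex and 2 mM ATP. Unwinding read as fluorescence (525/598 nm), two reads 2 h apart.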
* hit, by the source's call; i = inactive; ? = inconclusive; . = no result shown; ! = a repeat was not active; [ ] = dose if it differs, or a comment. Unless noted, the call rests on the fitted dose curve; in most records, active means well fitted curve in the direction sought with a large enough effect; inconclusive means small, poorly fitted or top-dose-only effect, or another doubt; inactive means no such curve, though single readings can be large; an effect the other way counts as inactive or inconclusive. Unless noted, on the % scale 0 is the no-effect control and ±100 the full control effect; potency means the concentration at half of the fitted maximal effect.

SMILES	KDM4E inh	APE1 inh	TDP1 inh	BLM inh	KAT2A inh	RECQ1 helicase
COc1cc(C(=O)NC(=S)NNC(=O)c2cnccn2)cc(OC)c1OC	11µM*	1%	8%	3%	-2%	0%
COc1ccc(O)c(/C=N/NC(=O)c2cccc(N3CCCC3=O)c2)c1	.	44%	13%	-9%	-1%	.
CCNc1ncc2nc(-c3cccc(C#N)c3)c(=O)n(C)c2n1	.	16%	.	0%	35µM*	i
N[C@@H](C(=O)O)c1ccc(C(=O)O)c(C(=O)O)c1	-1%	-2%	40µM*!	3%	-18%	5%
COC(=O)c1ccccc1S(=O)(=O)Nc1cc(=O)c2ccccc2[nH]1	.	.	2%	.	.	.
CC(C)CN=Cc1c(O)c([N+](=O)[O-])cc2oc3c(c12)CCCC3	13µM*	21%	-3%	-1%	?	-3%
O=S(=O)(/N=S1/CC=CCN1S(=O)(=O)c1ccccc1)c1ccccc1 (stereo unspecified)	28µM*	-11%	12%	-1%	-21%	-11%
CCc1ccc(-n2c(SCC(=O)N3CCC(C(=O)O)CC3)nnc2-c2ccncc2)cc1	-7%	0%	-5%	0%	-3%	i
COc1cc(/C=N/NC(=O)c2cccnc2)ccc1OC(=O)c1ccc([N+](=O)[O-])cc1	-2%	-3%	45µM*	-28%	-10%	-22%
Nc1cc(S(=O)(=O)N2CCN(S(=O)(=O)c3ccc4c(c3)OCCO4)CC2)ccn1	.	.	-3%	.	.	.
O=C(O)CCN1C(=O)/C(=C2\C(=O)N(Cc3ccccc3Cl)c3ccccc32)SC1=S	.	7.5µM*	.	-21%	5%	.
CCN1/C(=C/C=C/c2oc3ccc(-c4ccccc4)cc3[n+]2CC)Oc2ccc(-c3ccccc3)cc21	7.9µM*	6%	0%	22µM*	0%	-18%
CC1(C)Cc2[nH]c(=S)c(C#N)cc2CO1	13µM*	3%	6%	-3%	?	-1%
CCCN1CNc2c(c(=O)[nH]c(=S)n2CCc2ccc(OC)cc2OC)C1	.	.	0%	.	.	.
CNc1ncnc2ccc(-c3c(C)noc3C)cc12	.	1%	.	.	-7%	.
CC1CC(C)(C)CC2(C1)NC(=S)N(c1ccccc1)N2 (stereo unspecified)	?	11%	9%	-2%	-2%[0.501 µM]	-6%
COc1ccc(-n2nc(C(=O)O)c3csc(N)c3c2=O)cc1	.	.	-14%	.	.	.
CC[C@@H](C)CCCCC(=O)N[C@@H](CCNCS(=O)(=O)O)C(=O)N[C@H](C(=O)N[C@@H](CCNCS(=O)(=O)O)C(=O)N[C@H]1CCNC(=O)[C@H]([C@@H](C)O)NC(=O)[C@H](CCNCS(=O)(=O)O)NC(=O)[C@H](CCNCS(=O)(=O)O)NC(=O)[C@H](CC(C)C)NC(=O)[C@@H](CC(C)C)NC(=O)[C@H](CCNCS(=O)(=O)O)NC1=O)[C@@H](C)O	.	9%	.	.	.	.
C1=CC2c3ccccc3NC(c3ccncc3)C2C1 (stereo unspecified)	?	?	6%	-16%	-3%	-23%
Cc1nc2c(O)cccc2c(=O)[nH]1	13µM*	10%	10%	-8%	-11%	-4%
O=C(O)CCS(=O)(=O)c1cccc2cccnc12	-1%	1%	1%	-3%	?	-13%
COc1cc(/C=C2\SC(=S)N(NS(=O)(=O)c3ccc(C)cc3)C2=O)ccc1O	-1%	-11%	5%	-17%	-1%	22µM*
CN(C)c1ccc(N/C=C/C(=O)C(C)(C)C)cc1	7.1µM*	-1%	9%	-7%	-6%	-20%
O=C(Cc1ccccc1)NCC(=O)OCC(=O)c1ccc2ccccc2c1	.	.	1%	.	.	.
Cc1cccc(-n2c3nc(=O)[nH]c(=O)c-3cc3cc([N+](=O)[O-])ccc32)c1	?	12%	3%	2%	2%	-16%
SMILES	KDM4E inh	APE1 inh	TDP1 inh	BLM inh	KAT2A inh	RECQ1 helicase
O=c1[nH]c(=S)[nH]c2c1C(c1ccc(Br)cc1)c1c([nH]c(=S)[nH]c1=O)O2	.	11%	.	-20%	14µM*	.
COC(=O)/C(C#N)=C/c1ccc(-c2ccc(S(N)(=O)=O)cc2)o1	?	-4%	.	1%	14%	3.2µM*
NNc1ccccc1C(F)(F)F	2%	35µM*	50µM*	-5%	-16%	-14%
O=C(c1ccc(N2C(=O)C3C4CC(C(Br)C4Br)C3C2=O)cc1)N1CCCCC1 (stereo unspecified)	.	?	32µM*	-3%	0.79µM*	.
CCc1ccccc1NC(=O)CNC(=O)c1ccc(OCc2cn3ccccc3n2)cc1	.	-14%	28µM*	.	-13%	.
O=C(/C=C/c1ccc(O)c(O)c1)c1ccc(S(=O)(=O)N2CCCCCC2)cc1	28µM*	?	9%	-24%	-19%	-10%
CC1(OC(=O)CCc2ccccc2)C(=O)C=C2C=C(c3ccc(C#N)cc3)N(CCc3c[nH]c4ccccc34)C=C2C1=O (stereo unspecified)	16µM*!	7%[12.4 µM]	-1%[12.3 µM]	-3%[12.4 µM]	-3%	-4%
C[C@@H]1C[C@H]2[C@@H]3CCC4=CC(=O)C=C[C@]4(C)[C@@]3(F)C(O)C[C@]2(C)[C@@]1(O)C(=O)CO (stereo partly specified)	.	.	0%	.	.	.
COc1ccc2c(c1)c(C(=O)N/N=C/c1ccc(O)c(O)c1)c(C)n2C	14µM*	-4%	3%	-1%	0%	i
CCC(=O)NC(c1ccco1)c1cc([N+](=O)[O-])c2cccnc2c1O (stereo unspecified)	.	.	2%	.	.	.
CCCCCCCCC#CCC#CCC#CCCCC(=O)O	0%	?	?	5%	4%	20µM*!
COc1ccccc1C(=O)NC(=O)CSc1nnc2ccccn12	.	18%	-1%	.	-1%	.
O=C1c2cccc3c(N4CCCCC4)ccc(c23)C(=O)N1c1cccc(O)c1	2%	-3%	-6%	3%	-1%	i
C[C@@H](NC(=O)/C(C#N)=C/c1ccc(O)c(O)c1)c1ccccc1	22µM*	?	17%[56.1 µM]	-14%	-15%	-18%
CN(C)c1ccc(-c2c(-c3ccc4c(c3)OCO4)noc2-c2ccsc2)cn1	.	4%	.	-10%	-10%	.
CC(=O)OC1C(N2CCCCC2)c2c(ccc(/C=C/C(=O)N3CCCCC3)c2O)OC1(C)C (stereo unspecified)	7.1µM*	-6%	0%	-2%	-9%	5%
CCOc1cc(C2C3=C(CCCC3=O)NC3=C2C(=O)CCC3)ccc1OCCO	32µM*	4%	-1%	-2%	-4%	19%
O=C(N/N=C/c1ccc(OCCCF)cc1)c1cc(OCC(F)(F)F)ccc1OCC(F)(F)F	-9%	-2%	4%	0%	0.89µM*	-20%
COc1ccc2nc(C)cc(SCC(=O)N/N=C/c3cccc4ccccc34)c2c1	-26%	18%	11%	-8%	2%	-6%
CC(C)(C)OC(=O)CC(=O)NNC(=O)c1nc2ccccc2[nH]1	.	.	-2%	.	.	.
COc1ccc(CN2C(=O)c3cccc4cccc2c34)cc1F	.	-17%	50µM*	-11%	-15%	.
CCOc1cc(C2NC(=O)NC(C)=C2C(=O)OCc2ccccc2)ccc1O (stereo unspecified)	5%	-2%	3%	-22%	6%	-7%

Screens from PubChem BioAssay.
